# Bioassay records from PubChem.
# Sm TGR inh – inhibitors of Schistosoma mansoni thioredoxin glutathione reductase; Q962Y6; purified TGR, DTNB reduction, TNB absorbance 405 nm; Potency, µM (series often up to 114 µM), for inactives: at the top dose activity change, negative = inhibition, actives largely listed as inhibitors; 3% of 360,000 active; also: % is scaled to controls: 0 for no effect and ±100 for the full control effect; nearly all actives have a fitted effect of over 60% in size
#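 TGR 20 nM + NADPH 100 uM (dispensed conc.), cpd preinc 15 min RT; start with NADPH (500 uM addition) then DTNB (15 mM addition). Kinetic TNB absorbance, 405 nm filter. Four-parameter Hill fit across titration.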
# Pf growth 48h – inhibits P. falciparum growth in the first generation, 48 h; P. falciparum luciferase growth in erythrocytes, 48 h; Potency, µM (doses to about 28.7 µM), inactives show at the top dose activity change, negative = inhibition, actives largely listed as inhibitors; 5.9% of 310,000 active; also: % is scaled to controls: 0 for no effect and ±100 for the full control effect
#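 Luciferase-expressing parasites in RBCs, 2% Hct / 0.1% parasitemia final; RPMI 1640 + 0.5% Albumax; 37 C, 5% CO2, one generation; luminescence read-out, lower signal = inhibition.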
# SARS PLP yeast – SARS-CoV PLP inhibition in yeast. S. cerevisiae expressing SARS-CoV PLpro, growth rescue. AID 485353. 0.19% of 330,000 active. Potency, µM (series often up to 32.9 µM), for the others: at the highest dose activity, positive = growth rescue, actives largely listed as activators; calls by dose curve; also: 0% is about no effect; nearly all actives have a fitted effect of over 55% in size
# Pf growth 96h – P. falciparum growth inhibition at 96 hours. P. falciparum luciferase reporter growth, 96 h. Potency, µM (titrated, usually from 28.7 µM), inactives show at the highest dose activity change, negative = inhibition, usual class: inhibitors. 6.9% of 320,000 active. AID 504834; also: % is scaled to controls: 0 for no effect and ±100 for the full control effect
#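 Parasite growth measured via integrated firefly luciferase reporter in P. falciparum. Infected erythrocytes at 2% hematocrit, 0.05% parasitemia final were treated 96 hours at 37 C under 5% CO2, and luminescence was read.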
# * hit, by the source's call; ? = inconclusive; . = no result shown; [ ] = dose if it differs, or a comment. The list is not random: actives were taken first. Their share in the collection is about 12%. Unless noted, calls follow the shape of the dose curve; as a rule, active = well fitted curve in the direction sought with a large enough effect; inconclusive = small, poorly fitted or top-dose-only effect, or another doubt; inactive = no such curve, though single readings can be large; an effect the other way counts as inactive or inconclusive. Potency is read from the fitted curve at half-maximal effect.
SMILES,Sm TGR inh,Pf growth 48h,SARS PLP yeast,Pf growth 96h
CCC(C)C(NC(=O)CCC(=O)OCC(=O)[C@@]1(O)CCC2[C@@H]3CCC4=CC(=O)C=C[C@]4(C)C3[C@@H](O)C[C@@]21C)C(=O)O (stereo partly specified),-24%,3.7µM*,-1%,?
COc1ccc(-c2[nH]ncc2CN2CCCC(C(=O)c3ccc(OC)cc3OC)C2)cc1 (stereo unspecified),11%,13µM*,0%,0.83µM*
N#CC1(c2ccccc2)CCC(=NNS(=O)(=O)c2ccccc2)CC1 (stereo unspecified),40µM*,?,2%,-6%
CCC(=O)Nc1nc(C)c(-c2csc(Nc3ccccn3)n2)s1,-1%,13%,-4%,6%
C#CC(=O)N(c1cccc(OC)c1)C(C(=O)NC1CCCC1)c1cccs1 (stereo unspecified),7.9µM*,31%,-27%,?
CCOc1ccc(N2C(=O)CC(Sc3ncccn3)C2=O)cc1 (stereo unspecified),?,0%,-11%,-5%[5.75 µM]
O=c1c2ccccc2c(-c2cccc(C(F)(F)F)c2)nn1-c1ccccc1,-6%,?,1%,9.3µM*
C[C@@H](C(=O)CC(=O)OC(C)(C)C)[C@@H](O)c1c(F)cccc1Cl,-15%,27%,5%,27%
O=C1CCCN1CC1CCCN(Cc2nc(COc3ccccc3)no2)C1 (stereo unspecified),2%,-3%,-1%,15µM*
CN(Cc1ccccc1)C1CC(=O)N(c2ccc(C(=O)O)cc2)C1=O (stereo unspecified),20µM*,40%,1%,8%
COc1ccc2[nH]c(=O)c(CN(Cc3ccc(C)cc3)Cc3nnnn3CC3CCCO3)cc2c1 (stereo unspecified),?,?,1%,8.3µM*
Cc1ccc(S(=O)(=O)/N=C2\C=C(Nc3cccc(C(=O)O)c3)C(=O)c3ccccc32)c(C)c1,?,1.7µM*,0%,19%
Cc1ccccc1-c1nnc(SCC(=O)N2CCCCC2)o1,4%,.,.,.
Clc1ccc(-n2nnnc2-c2cnc3ccccc3c2-c2ccccc2)cc1,18%,5.2µM*,-1%,10µM*
NCCSC1CC(=O)N(c2ccc(F)cc2)C1=O (stereo unspecified),?,29%,-8%,9.3µM*
Cc1ccc(-n2nc3c(=O)n(CCCC(=O)NCCc4ccccc4Cl)nc(C)c3c2C)cc1,-3%,.,.,.
C/C(=N\Nc1nccnc1Cl)c1ccc(O)cc1,-2%,24%,-6%,7.4µM*
C=CCn1c(=N)c(C(=O)NCCCOC)cc2c(=O)n3ccccc3nc21,11%,11%,-2%,18%
COc1ccc(NC(=O)CS(=O)c2cccc(C(F)(F)F)c2)cc1 (stereo unspecified),-2%,-9%,.,0%
Cc1csc(NC(=O)CSc2nnc(CCNC(=O)c3cccs3)n2C)n1,-23%,?,-1%,?
CCN(Cc1nc2cc(Cl)ccc2c(=O)[nH]1)C(=O)c1cc2c(s1)CCCCC2,-4%,33%,0%,27%
COCCCn1c(=S)[nH]c2c(sc3ccccc32)c1=O,?,19%,1%,10µM*
O=C(Nc1ccc(-c2cn3ccsc3n2)cc1)C1CCCC1,18%,48%,-11%,14%
CCN1CCN(C(=O)c2ccc3nc(-c4ccccc4)c(-c4ccccc4)nc3c2)CC1,-17%,5%,-3%,?
O=C(CN1CCN(C(=O)c2ccco2)CC1)Nc1ccc(Cl)c(S(=O)(=O)N2CCOCC2)c1,?,12µM*,2%,-83%
SMILES,Sm TGR inh,Pf growth 48h,SARS PLP yeast,Pf growth 96h
Cc1oc(-c2cccc(Cl)c2)nc1CSc1nc2ncccc2[nH]1,-3%,.,.,.
CCCN1C(=O)/C(=C/c2ccc3c(c2)OCO3)NC1=S,-11%,3%,6%,9.3µM*
COc1cccc(-c2nc(CS(=O)CC(=O)NC3CCCCC3)c(C)o2)c1 (stereo unspecified),18µM*,-14%,-1%,?
CCOc1ccc(CCNC(=O)c2cc(=O)[nH]c3ccc(S(=O)(=O)N4CCCCC4C)cc23)cc1OCC (stereo unspecified),6%,.,.,.
C[C@@](Cc1ccccc1)(NC(=O)CN)c1ccccc1,.,6%,.,-18%
Cc1cc(C)n(-c2nnc(NC(C)(C)C)nn2)n1,-7%,209%,-8%,181%
O=C(CSCc1ccccc1)N/N=C/c1ccccc1OCc1ccccc1,3%,?,-6%,?
C=CCn1c(=S)[nH]c2scc(-c3ccc(C)o3)c2c1=O,35µM*,27%,-1%,15%
CC(C)N=C1NN=C(c2cccs2)C(CC(=O)O)S1 (stereo unspecified),16µM*,-5%,0%,4%
